This is a sample that favours compounds with a hit; in the whole collection about 0.48% have one here.
NCOA3 inh: inhibits human SRC3 coactivator | Q9Y6Q9 | HEK293 GAL4-SRC3 luciferase reporter, luminescence | inhibition, % at 3.6 µM | 360,000 tested, 0.17% active;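 active means inhibition above a per-campaign cutoff, the mean of all compounds plus 3 SD, cut at about 60% in these data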;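 further: 0% = DMSO-treated cells and 100% = gossypol-treated cells at 36 µM; higher means less SRC3-driven luciferase light from the GAL4 reporter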
SRC1 inh: inhibits human SRC1 coactivator; inhibition, % at 3.6 µM; Q15788; 360,000 tested, 0.12% active; HEK293 GAL4-SRC1 luciferase reporter, luminescence; AID 588354;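 active means inhibition above the campaign mean plus 3 SD, with each screening campaign given its own cutoff, cut at about 60% in these data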;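 further: 0% = DMSO treated cells and 100% = gossypol at 36 µM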
NR5A2 inv ag: suppresses constitutive activity of human LRH-1 | O00482 | AID 602396 | HEK293T StAR-luciferase reporter, LRH-1 transfected, 24 h | inhibition, % at 3.6 µM | 360,000 tested, 0.13% active;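 active means inhibition above the mean inhibition of all tested compounds plus 3 SD, cut at about 73% in these data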;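 further: 0% = DMSO wells and 100% = reporter-only cells lacking LRH-1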
LGR2 inh: Drosophila LGR2 receptor signaling inhibition | inhibition, % at 9.99 µM | HEK293 LGR2, CRE-luciferase, bursicon-stimulated, 4 h | 380,000 tested, 0.35% active;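 active means drop in luminescence signal, shown as inhibition above about 50% in the replicate tests, limit read from the data, passing the limit was not always enough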;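 further: agonist challenge used bursicon conditioned medium at about half maximal strength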
SRC2 inh: human SRC2 (NCOA2) inhibition. HEK293 GAL4-SRC2 luciferase reporter, luminescence. inhibition, % at 9 µM. 370,000 tested, 0.17% active. AID 651957;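 active means inhibition above the mean inhibition of all tested compounds plus 3 SD, set per campaign, cut at about 52% in these data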;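 further: 0% = DMSO treated cells and 100% = cells given Gossypol at 36 µM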
* hit, by the source's call; / = no result given.

SMILES	NCOA3 inh	SRC1 inh	NR5A2 inv ag	LGR2 inh	SRC2 inh
COC(=O)[C@H]1[C@H](CO)[C@H]2Cn3c(ccc(C4=CCCCC4)c3=O)[C@@H]1N2CCc1ccccc1	/	/	/	-7	/
CC(=O)O[C@@H]1CC[C@]2(C)C3CC[C@@]4(C)C(C[C@@H](O)[C@@H]4O)C3[C@@H](OC(C)=O)C[C@H]2C1 (stereo not given in full)	6	14	-7	9	-35
O=c1[nH]c2ccccc2n1C1CCN(C(c2cc3ccccc3o2)c2nnnn2Cc2ccccc2)CC1 (stereo not given)	49	44	32	72*	14
CC(=O)OCC12CC(OC(=O)CC(C)C)C(C)=CC1OC1C(O)C(OC(C)=O)C2(C)C12CO2 (stereo not given)	95*	95*	98*	101*	77*
CC(=O)OC1CC2(O)C3CCC4CC(O)CCC4(C)C3CCC2(C)C1C1=CC(=O)OC1 (stereo not given)	88*	85*	99*	90*	50
COc1ccc(-c2ccc([C@@H]3[C@@H](CO)N4CCCCN(C(=O)Cc5ccncc5)C[C@@H]34)cc2)cc1	/	/	/	16	/
C[C@@H]1O[C@@H](O[C@H]2C[C@@H](O)[C@]3(CO)[C@H]4[C@H](O)C[C@]5(C)[C@@H](C6=CC(=O)OC6)CC[C@]5(O)[C@@H]4CC[C@]3(O)C2)[C@H](O)[C@H](O)[C@H]1O	93*	88*	103*	/	/
Cc1cccc(-n2c(/C=C/c3ccc([N+](=O)[O-])o3)nc3ccccc3c2=O)c1	-5	0	20	32	-10
COc1ccc(CN2Cc3cnnn3-c3ccccc3C2C#N)cc1 (stereo not given)	46	23	36	96*	43
O=c1c2ccccc2nc(/C=C/c2ccc([N+](=O)[O-])o2)n1-c1ccc(O)cc1	10	-58	10	54*	2
COC(=O)[C@]12OC[C@]34C([C@@H](O)[C@@H]1O)[C@]1(C)CC(=O)C(O)=C(C)[C@@H]1C[C@H]3OC(=O)[C@H](O)[C@@H]24 (stereo not given in full)	69*	81*	99*	93*	61*
COC(=O)[C@@H]1[C@@H](CO)[C@@H]2Cn3c(ccc(-c4cccnc4)c3=O)[C@H]1N2CCc1ccccc1	/	/	/	-3	/
O=C(O)c1nn(Cc2ccc(Cl)cc2Cl)c2ccccc12	-13	1	-22	63*	4
C[C@H]1CN([C@@H](C)CO)C(=O)CCCn2cc(nn2)CO[C@H]1CN(C)C(=O)Oc1ccc2ccccc2c1	/	/	/	2	/
CN(C)C(=O)[C@H]1[C@H](CO)[C@H]2Cn3c(cccc3=O)[C@@H]1N2CC1CC1	/	/	/	2	/
Cc1c2ccncc2c(C)c2c1[nH]c1ccccc12	60	64*	65	/	/
O=C1NC2C(=CC(O)C(O)C2O)c2cc3c(c(O)c21)OCO3 (stereo not given)	94*	96*	97*	106*	68*
Ic1ccccc1CN[C@@H]1C2CCN(CC2)[C@@H]1C(c1ccccc1)c1ccccc1	-1	7	2	70*	-25
C[n+]1c(-c2ccccc2)c2cc(N)ccc2c2ccc(N)cc21	-6	12	2	79*	-211
Fc1ccccc1CNC1CN2CCC1CC2 (stereo not given)	5	10	6	-27	12
O=C1NC2C(=CC(O)C(O)C2O)c2cc3c(cc21)OCO3 (stereo not given)	91*	94*	97*	105*	75*
Cn1ncnc2c(=O)n(C)c(=O)nc1-2	91*	88*	100*	/	/
N#Cc1ccc(-c2ccc([C@H]3[C@@H](CO)N4CCCCN(C(=O)Cc5ccccc5)C[C@@H]34)cc2)cc1	/	/	/	-10	/
O=c1[nH]c2ccccc2n1C1CCN(C(CCc2ccccc2)c2nnnn2C2CCCC2)CC1 (stereo not given)	38	35	16	65*	14

Assay outcomes as filed in PubChem.
